PubChem BioAssay (Tox21)
Inconclusive results are not listed. Where a call stands in place of a potency, no number is given. Calls of active or inactive are those of the source. Unless noted, the call rests on the fitted dose curve; in most records, active means well fitted curve in the direction sought with a large enough effect in the repeat runs; inconclusive means weak or mixed curves; inactive means no such curve, though single readings can be large; an effect the other way counts as inactive or inconclusive.

How the values were obtained:
[1] = qHTS assay for small molecules that induce genotoxicity in human embryonic kidney cells expressing luciferase-tagged ATAD5 - cell viability (AID 651634; calls by dose curve; further: nearly all actives have a fitted effect of over 25% in size; further: potency means the concentration at half of the fitted maximal effect); conditions: HEK293T ATAD5-luc cells viability, CellTiter-Fluor, 15.5 h; series mostly up to 83.3 µM
Procedure, shortened: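 Cells (HEK293T, luciferase-tagged ATAD5) are seeded at 2,000 per well, dosed with compound or DMSO vehicle, and incubated 15.5 hr at 37C and 5% CO2. CellTiter-Fluor is added for 30 min before fluorescence is measured.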

[2] = qHTS assay for small molecule disruptors of the mitochondrial membrane potential - cell viability (AID 720634; calls by dose curve;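 further: human HepG2 liver cancer cells; nearly all actives have a fitted effect of over 20% in size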); conditions: HepG2 viability, ATP luminescence (CellTiter-Glo), 1 h; series mostly up to 83.2 µM
Procedure, shortened: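 Cytotoxicity was measured by ATP quantitation in HepG2 wells that had first been treated with compound for 1 hr and stained with m-MPI dye; CellTiter-Glo incubation was 30 min at room temperature.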

[3] = qHTS assay for small molecule disruptors of the mitochondrial membrane potential (AID 720635); conditions: HepG2 mitochondrial membrane potential, Mito-MPS dye ratio; series mostly up to 83.2 µM; further: potency means the concentration at half of the fitted maximal effect
Procedure, shortened: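 HepG2 cells (2,000/well) attached overnight at 37C, then took compound for 1 hr at 37C, 5% CO2. Mito-MPS dye was added for 30 min; fluorescence was read at 490/535 nm (monomers) and 540/590 nm (aggregates).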

[4] = qHTS assay to test for compound auto fluorescence at 590 nm (red) in HepG2 cells (AID 720674); conditions: HepG2 autofluorescence, red 540/590 nm, 1 h; series mostly up to 46 µM
Procedure, shortened: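 Rose Bengal sodium served as the red fluorophore standard. HepG2 monolayers (overnight attachment, MEM with 10% FBS) were exposed to test compounds for 1 hr at 37 C and read at Ex 540/Em 590 nm.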

[5] = qHTS assay to test for compound auto fluorescence at 535 nm (green) in HepG2 cells (AID 720675); conditions: green autofluorescence 485/535 nm, 1 h; series mostly up to 46 µM; further: potency means the concentration at half of the fitted maximal effect
[6] = qHTS assay to test for compound auto fluorescence at 460 nm (blue) in HEK293 cells (AID 720678); conditions: blue autofluorescence 405/460 nm; series mostly up to 46 µM
Procedure, shortened: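 Cells were seeded and left to adhere for 4-5 hr at 37C. Compounds were then pin-transferred. After an overnight incubation at 37C under 5% CO2, intrinsic fluorescence at 405/460 nm was measured and referenced to triamterene.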

[7] = qHTS assay to test for compound auto fluorescence at 590 nm (red) in HEK293 cells (AID 720679); conditions: red autofluorescence 540/590 nm; series mostly up to 46 µM
Procedure, shortened: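 Each well held 2,000 HEK293 cells in medium containing 10% dialyzed FBS. Following 4-5 hr attachment at 37C, 23 nL test compound or DMSO was added; plates sat overnight, and red fluorescence (540/590nm) was recorded.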

[8] = qHTS assay for small molecule agonists of the p53 signaling pathway - cell viability (AID 651633; calls by dose curve; further: nearly all actives have a fitted effect of over 30% in size; further: potency means the concentration at half of the fitted maximal effect); conditions: p53RE-bla HCT-116 viability, ATP luminescence, 16 h; series mostly up to 83.3 µM
Procedure, shortened: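 p53RE-bla cells, seeded at 4,000 per well and rested 5 h at 37 C/5% CO2, received compounds in DMSO for 16 h at 37 C. CellTiter-Glo was then added, and luminescence was read after 30 min at room temperature to gauge cytotoxicity.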

| SMILES | Potency [1] | Potency [2] | Potency [3] | Potency [4] | Potency [5] | Potency [6] | Potency [7] | Potency [8] |
| --- | --- | --- | --- | --- | --- | --- | --- | --- |
| CCCCCCCCCCCCCCCCCC(=O)OC[C@@H](O)[C@H]1OC[C@H](O)[C@H]1O | inactive | inactive | inactive | inactive | inactive | inactive | inactive |  |
| CN[C@@H]1[C@H](O[C@H]2[C@H](O[C@H]3[C@H](O)[C@@H](O)[C@H](N=C(N)N)[C@@H](O)[C@@H]3N=C(N)N)O[C@@H](C)[C@]2(O)C=O)O[C@@H](CO)[C@H](O)[C@H]1O | inactive | inactive | inactive | inactive | inactive | inactive | inactive | inactive |
| O=C(Nc1ccc(/C=C/c2ccc(NC(=O)c3cc(S(=O)(=O)O)c4cccnc4c3O)cc2S(=O)(=O)O)c(S(=O)(=O)O)c1)c1cc(S(=O)(=O)O)c2cccnc2c1O | inactive | inactive |  | inactive |  | inactive | inactive | inactive |
| CN1CCN(CCC=C2c3ccccc3Sc3ccc(S(=O)(=O)N(C)C)cc32)CC1 | 29.8 µM (active) |  |  | inactive | inactive | inactive | inactive |  |
| C#C[C@]1(O)CC[C@H]2[C@@H]3CCC4=C/C(=N/O)CC[C@@H]4[C@H]3CC[C@@]21CC |  | inactive | 10.6 µM (active) | inactive | inactive | inactive | inactive | inactive |
| CCCCC/C=C\C/C=C\C/C=C\CCCCC(=O)O | inactive | inactive |  | inactive | inactive | inactive | inactive | inactive |
| C=C1C(=O)O[C@H]2[C@H]1CC/C(C)=C\CC[C@@]1(C)O[C@@H]21 |  | inactive |  | inactive | inactive | inactive | inactive | 29.8 µM (active) |
| CC1CCCC1 |  |  |  | inactive | inactive | inactive | inactive |  |
| CCN(CC)CCOCCOC(=O)C(CC)(CC)c1ccccc1 | inactive | inactive |  | inactive | inactive | inactive | inactive | inactive |
| OCCN1CCN(CC/C=C2/c3ccccc3Sc3ccc(Cl)cc32)CC1 | inactive | inactive |  | inactive | inactive | inactive | inactive | inactive |
| CCCCCCCCCCCCCCCCCC(=O)OCC(C)O (stereo not drawn) | 23.7 µM (active) | inactive |  | inactive | inactive | inactive | inactive | inactive |
| CCCCC(C)(O)C/C=C/[C@H]1[C@H](O)CC(=O)[C@@H]1CCCCCCC(=O)OC (stereo partly drawn) | inactive | inactive |  | inactive | inactive | inactive | inactive | inactive |
| Cc1ccccc1 |  |  |  | inactive | inactive | inactive | inactive |  |
| CO[C@@H]1[C@@H](O[C@@H]2O[C@H](C)[C@@H](O[C@H]3C[C@@](C)(O)[C@@H](OC(=O)CC(C)C)[C@H](C)O3)[C@H](N(C)C)[C@H]2O)[C@@H](CC=O)C[C@@H](C)C(=O)/C=C/C2OC2C[C@@H](C)OC(=O)C[C@H]1OC(C)=O (stereo partly drawn) |  | inactive |  | inactive | inactive | inactive | inactive |  |
| OCC(O)CO |  |  |  | inactive | inactive | inactive | inactive |  |
| C=C1C(=C/C=C2\CCC[C@]3(C)[C@@H]([C@H](C)CCCC(C)(C)O)CC[C@@H]23)C[C@@H](O)C[C@@H]1O |  | inactive | 10.6 µM (active) | inactive | inactive | inactive | inactive | 21.1 µM (active) |
| CC(C)(S)[C@@H](N)C(=O)O | inactive | inactive |  | inactive | inactive | inactive | inactive | inactive |
| O=C1CSC2(CCN(CCCN3c4ccccc4Sc4ccc(Cl)cc43)CC2)N1 |  | inactive |  | inactive | inactive | inactive | inactive |  |
| C=Cc1c(C)c2cc3nc(cc4[nH]c(cc5nc(cc1[nH]2)C(C)=C5CCC(=O)OC)c(CCC(=O)O)c4C)[C@@]1(C)C3=CC=C(C(=O)OC)[C@H]1C(=O)OC |  | inactive | 1.88 µM (active) | inactive | inactive | inactive | inactive |  |
| CC(=C\c1ccccc1)/C=C1/SC(=S)N(CC(=O)O)C1=O | 21.1 µM (active) | inactive |  | inactive | inactive | inactive | inactive | inactive |
| O=c1oc2cc(O)ccc2s1 | inactive | inactive |  | inactive | inactive | inactive | inactive | inactive |
| CN1CCN2c3ncccc3Cc3ccccc3C2C1 (stereo not drawn) | inactive | inactive | inactive | inactive | inactive | inactive | inactive | inactive |
| COc1ccc(C[C@@H](C)NC[C@H](O)c2ccc(O)c(NC=O)c2)cc1 |  | inactive |  | inactive | inactive | inactive | inactive |  |
| Cc1cc2nc3c(=O)[nH]c(=O)nc-3n(C[C@H](O)[C@H](O)[C@H](O)COP(=O)(O)OP(=O)(O)OC[C@H]3O[C@@H](n4cnc5c(N)ncnc54)[C@H](O)[C@@H]3O)c2cc1C |  | inactive |  | inactive | 14.1 µM (active) | inactive | inactive | inactive |
| CCC(=O)OCC(=O)[C@@]1(OC(=O)CC)[C@@H](C)C[C@H]2[C@@H]3CCC4=CC(=O)C=C[C@]4(C)[C@@]3(F)[C@@H](O)C[C@@]21C | inactive | inactive | 23.7 µM (active) | inactive |  | inactive | inactive |  |
| CC(=O)Nc1ccc(NC(=S)NC(=O)c2ccc(C(C)(C)C)cc2)cc1 | inactive | inactive | 2.11 µM (active) | inactive | inactive | inactive | inactive |  |
| CO[C@H]1C[C@H](O[C@@H]2/C(C)=C/C[C@@H]3C[C@@H](C[C@]4(CC[C@H](C)[C@@H](C5CCCCC5)O4)O3)OC(=O)[C@@H]3C=C(C)/C(=N/O)[C@H]4OC/C(=C\C=C\[C@@H]2C)[C@]43O)O[C@@H](C)[C@@H]1O | inactive | inactive |  | inactive | inactive | inactive | inactive |  |
